Common to all, as to design: scale not given: direction of the effect not stated beside the values
In assay [1] the target is Protein translocase subunit SecA (Escherichia coli (strain K12)) (UniProt P10408). Kind of assay: Assay to Identify E. coli SecA ATPase Inhibitors. Format: functional. As to conditions: 30 µM.
Assay [2] deals with T1, Ubiquitin-activating enzyme e1, putative (Leishmania donovani (strain BPK282A1)) (UniProt E9BSI1).
T1 sequence (whole entry): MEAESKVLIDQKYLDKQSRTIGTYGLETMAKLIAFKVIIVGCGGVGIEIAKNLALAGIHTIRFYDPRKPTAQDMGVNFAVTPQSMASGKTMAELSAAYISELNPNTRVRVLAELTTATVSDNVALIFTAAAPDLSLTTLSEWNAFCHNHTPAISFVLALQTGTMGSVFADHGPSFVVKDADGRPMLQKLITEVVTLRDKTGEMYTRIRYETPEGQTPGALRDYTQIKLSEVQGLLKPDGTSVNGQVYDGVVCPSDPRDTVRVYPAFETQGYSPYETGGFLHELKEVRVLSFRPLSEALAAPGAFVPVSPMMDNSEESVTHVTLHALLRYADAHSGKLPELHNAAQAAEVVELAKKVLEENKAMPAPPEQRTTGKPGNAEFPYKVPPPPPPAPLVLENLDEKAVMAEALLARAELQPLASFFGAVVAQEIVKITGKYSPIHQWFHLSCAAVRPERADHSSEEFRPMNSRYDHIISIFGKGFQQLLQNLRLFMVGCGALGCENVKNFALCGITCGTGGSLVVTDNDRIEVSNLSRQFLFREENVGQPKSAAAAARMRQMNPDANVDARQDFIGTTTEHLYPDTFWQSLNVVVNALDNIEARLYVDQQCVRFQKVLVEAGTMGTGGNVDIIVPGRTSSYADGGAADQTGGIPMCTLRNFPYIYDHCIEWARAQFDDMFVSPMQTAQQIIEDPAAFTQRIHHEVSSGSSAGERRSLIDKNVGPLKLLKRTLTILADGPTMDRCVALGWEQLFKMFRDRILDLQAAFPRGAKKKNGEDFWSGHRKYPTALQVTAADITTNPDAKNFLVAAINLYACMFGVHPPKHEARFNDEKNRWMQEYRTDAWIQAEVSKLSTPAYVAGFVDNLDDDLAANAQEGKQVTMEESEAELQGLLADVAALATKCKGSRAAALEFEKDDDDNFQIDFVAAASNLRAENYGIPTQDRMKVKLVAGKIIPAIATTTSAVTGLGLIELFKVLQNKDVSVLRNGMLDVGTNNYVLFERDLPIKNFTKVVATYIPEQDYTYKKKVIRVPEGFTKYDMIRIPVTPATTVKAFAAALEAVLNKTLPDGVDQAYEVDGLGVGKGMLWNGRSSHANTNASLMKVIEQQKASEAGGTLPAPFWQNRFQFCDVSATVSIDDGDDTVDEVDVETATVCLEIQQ
The assay can be described thus: Leishmania donovani Ubiquitin Activating Enzyme (LdE1). Format: functional. Conditions: 30 µM.

Assay [3] addresses Sialic acid-binding Ig-like lectin 9 (Homo sapiens) (UniProt Q9Y336). The assay can be described thus: Hs-Siglec9 ALPHAscreen SOP 20170721. Conditions: 10 µM. On the technique in general: In Alpha technology, singlet oxygen from a donor bead excites a nearby acceptor bead.
The test system of another assay is Trypanosoma cruzi. The assay can be described thus: Trypanosoma cruzi phosphomannomutase and mannose-1-phosphate guanylyltransferase assay. Conditions: 10 µM. Format: functional.
The target in assay [4] is T2, Arginase-2, mitochondrial (Homo sapiens) (UniProt P78540).
T2 sequence (whole entry): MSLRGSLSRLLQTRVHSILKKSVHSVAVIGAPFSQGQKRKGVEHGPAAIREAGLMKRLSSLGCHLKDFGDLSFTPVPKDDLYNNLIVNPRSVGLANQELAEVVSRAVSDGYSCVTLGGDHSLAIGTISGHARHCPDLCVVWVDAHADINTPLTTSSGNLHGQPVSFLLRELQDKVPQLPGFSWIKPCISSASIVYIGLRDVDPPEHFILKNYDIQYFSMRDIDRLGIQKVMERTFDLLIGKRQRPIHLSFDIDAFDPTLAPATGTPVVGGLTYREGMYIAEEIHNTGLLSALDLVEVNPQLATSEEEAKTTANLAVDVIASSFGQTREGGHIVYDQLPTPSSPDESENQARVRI
Kind of assay: in vitro enzyme assay to detect the production of urea directly proportional to the activity of Arginase II. Also: in the data most compounds retested in dose-response had high values. Type of assay: functional. Conditions: 33.3 µM.

Assay [5] concerns the target T3, Proteasome subunit beta (Trypanosoma cruzi) (UniProt O96673).
T3 sequence (whole entry): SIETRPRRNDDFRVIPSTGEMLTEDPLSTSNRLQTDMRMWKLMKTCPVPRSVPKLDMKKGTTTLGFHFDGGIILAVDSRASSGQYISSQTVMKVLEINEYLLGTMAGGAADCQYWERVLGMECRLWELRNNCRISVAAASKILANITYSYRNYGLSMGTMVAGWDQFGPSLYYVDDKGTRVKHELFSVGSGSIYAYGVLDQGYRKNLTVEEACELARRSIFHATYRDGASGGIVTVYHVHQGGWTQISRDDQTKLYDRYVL
Kind of assay: Trypanosoma cruzi proteasome chymotrypsin-like activity (TcProtChymo) assay. Also: in the data most compounds retested in dose-response had high values. Type of assay: functional. As to conditions: 9.37 µM.

The species entered for the next assay is Homo sapiens. The assay can be described thus: To identify inhibition of the IFN signalling (Jak-Stat) pathway via expression of an eGFP reporter gene under the control of an IFN-stimulated response element (ISRE) containing MxA promoter. Type of assay: functional. As to conditions: 30 µM.
The target in assay [6] is T4, Tyrosyl-tRNA synthetase, putative (Trypanosoma cruzi (strain CL Brener)) (UniProt Q4DSP6).
T4 sequence (whole entry): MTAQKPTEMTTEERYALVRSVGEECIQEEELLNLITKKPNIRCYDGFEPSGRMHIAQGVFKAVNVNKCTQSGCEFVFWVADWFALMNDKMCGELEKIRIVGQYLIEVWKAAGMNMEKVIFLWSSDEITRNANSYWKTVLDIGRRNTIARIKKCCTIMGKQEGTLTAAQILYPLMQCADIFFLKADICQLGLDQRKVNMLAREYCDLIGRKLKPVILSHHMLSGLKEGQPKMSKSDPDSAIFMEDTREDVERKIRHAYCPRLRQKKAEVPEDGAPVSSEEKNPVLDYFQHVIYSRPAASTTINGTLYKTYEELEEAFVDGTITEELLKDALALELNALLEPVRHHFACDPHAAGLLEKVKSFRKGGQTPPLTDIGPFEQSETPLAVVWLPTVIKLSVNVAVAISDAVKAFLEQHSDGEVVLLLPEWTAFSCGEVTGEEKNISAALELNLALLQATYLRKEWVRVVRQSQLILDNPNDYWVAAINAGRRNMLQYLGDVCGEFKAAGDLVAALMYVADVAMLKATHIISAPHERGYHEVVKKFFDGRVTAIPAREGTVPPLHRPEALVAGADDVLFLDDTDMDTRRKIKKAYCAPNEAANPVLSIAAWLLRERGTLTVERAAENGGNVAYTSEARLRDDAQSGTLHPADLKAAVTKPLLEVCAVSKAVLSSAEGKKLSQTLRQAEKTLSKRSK
Kind of assay: Trypanosoma cruzi tyrosyl tRNA synthetase (TcYRS) _High Tyrosine SOP. Also: in the data most compounds retested in dose-response had high values. Conditions: 30 µM. Format: functional.

The target of assay [7] is T4, Tyrosyl-tRNA synthetase, putative (Trypanosoma cruzi (strain CL Brener)). The assay can be described thus: Trypanosoma cruzi tyrosyl tRNA synthetase (TcYRS) SOP. Type of assay: functional. As to conditions: 30 µM.
Assay [8] has as its target Chromo domain-containing protein 1 (Saccharomyces cerevisiae (strain ATCC 204508 / S288c) (Baker's yeast)) (UniProt P32657). Kind of assay: ScCHD-1 Enzyme Inhibition Assay. Also: in the data most compounds retested in dose-response had high values. Format: functional. As to conditions: 30 µM.

The structures appear in SMILES notation. For part of these data: Measured potencies and affinities stand elsewhere.

Sialic acid-binding Ig-like lectin 9 (Homo sapiens), sequence (Q9Y336 whole entry): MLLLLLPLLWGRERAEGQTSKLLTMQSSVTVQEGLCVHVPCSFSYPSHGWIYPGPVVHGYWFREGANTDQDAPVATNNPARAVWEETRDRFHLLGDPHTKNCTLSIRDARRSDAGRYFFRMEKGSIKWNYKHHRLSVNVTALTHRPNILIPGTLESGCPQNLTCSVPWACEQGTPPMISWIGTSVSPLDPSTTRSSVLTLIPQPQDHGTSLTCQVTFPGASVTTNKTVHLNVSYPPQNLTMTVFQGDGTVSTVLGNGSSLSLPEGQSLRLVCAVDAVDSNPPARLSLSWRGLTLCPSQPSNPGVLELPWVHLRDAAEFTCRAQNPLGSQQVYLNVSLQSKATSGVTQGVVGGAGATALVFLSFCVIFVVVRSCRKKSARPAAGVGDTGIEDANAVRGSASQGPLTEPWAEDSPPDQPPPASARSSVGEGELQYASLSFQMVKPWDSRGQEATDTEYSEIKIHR
Chromo domain-containing protein 1 (Saccharomyces cerevisiae (strain ATCC 204508 / S288c) (Baker's yeast)), sequence (P32657 whole entry, the tested form may be a part): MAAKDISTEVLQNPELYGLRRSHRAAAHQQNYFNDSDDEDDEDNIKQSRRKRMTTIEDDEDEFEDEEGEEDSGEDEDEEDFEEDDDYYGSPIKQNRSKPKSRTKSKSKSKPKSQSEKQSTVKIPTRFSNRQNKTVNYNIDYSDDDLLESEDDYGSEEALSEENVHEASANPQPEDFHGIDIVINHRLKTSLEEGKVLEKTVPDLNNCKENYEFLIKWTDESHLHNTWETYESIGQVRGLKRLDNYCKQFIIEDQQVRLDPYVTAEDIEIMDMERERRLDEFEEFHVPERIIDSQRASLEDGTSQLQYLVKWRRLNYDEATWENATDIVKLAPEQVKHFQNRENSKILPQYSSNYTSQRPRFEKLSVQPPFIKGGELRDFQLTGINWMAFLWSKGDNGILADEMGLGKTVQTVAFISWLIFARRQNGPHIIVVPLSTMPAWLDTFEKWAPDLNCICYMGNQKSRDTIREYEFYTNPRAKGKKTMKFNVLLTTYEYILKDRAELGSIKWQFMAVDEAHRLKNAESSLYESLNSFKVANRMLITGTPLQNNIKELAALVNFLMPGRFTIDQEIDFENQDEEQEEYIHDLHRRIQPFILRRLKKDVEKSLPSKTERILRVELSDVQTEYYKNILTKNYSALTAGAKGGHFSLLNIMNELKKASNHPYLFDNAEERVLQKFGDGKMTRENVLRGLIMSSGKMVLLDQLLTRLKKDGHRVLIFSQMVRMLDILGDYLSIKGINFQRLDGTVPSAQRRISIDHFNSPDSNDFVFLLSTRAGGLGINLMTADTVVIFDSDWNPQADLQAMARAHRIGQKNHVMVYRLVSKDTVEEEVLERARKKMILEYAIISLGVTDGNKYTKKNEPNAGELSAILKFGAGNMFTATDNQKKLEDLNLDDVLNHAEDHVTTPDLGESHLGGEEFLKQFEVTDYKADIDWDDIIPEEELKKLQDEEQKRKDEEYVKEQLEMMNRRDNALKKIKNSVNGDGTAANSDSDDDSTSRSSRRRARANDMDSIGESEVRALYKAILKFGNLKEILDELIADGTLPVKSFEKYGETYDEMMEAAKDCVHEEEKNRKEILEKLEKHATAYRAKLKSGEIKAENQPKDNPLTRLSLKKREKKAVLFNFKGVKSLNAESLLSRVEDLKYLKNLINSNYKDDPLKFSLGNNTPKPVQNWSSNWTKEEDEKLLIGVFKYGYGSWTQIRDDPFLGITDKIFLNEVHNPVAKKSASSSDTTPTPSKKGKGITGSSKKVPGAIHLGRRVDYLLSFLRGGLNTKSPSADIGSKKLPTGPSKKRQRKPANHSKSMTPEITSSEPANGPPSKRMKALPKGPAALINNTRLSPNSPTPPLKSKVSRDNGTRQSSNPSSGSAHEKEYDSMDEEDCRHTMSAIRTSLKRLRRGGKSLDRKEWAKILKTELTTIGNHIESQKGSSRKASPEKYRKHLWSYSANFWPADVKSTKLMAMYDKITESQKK
Protein translocase subunit SecA (Escherichia coli (strain K12)), sequence (P10408 whole entry): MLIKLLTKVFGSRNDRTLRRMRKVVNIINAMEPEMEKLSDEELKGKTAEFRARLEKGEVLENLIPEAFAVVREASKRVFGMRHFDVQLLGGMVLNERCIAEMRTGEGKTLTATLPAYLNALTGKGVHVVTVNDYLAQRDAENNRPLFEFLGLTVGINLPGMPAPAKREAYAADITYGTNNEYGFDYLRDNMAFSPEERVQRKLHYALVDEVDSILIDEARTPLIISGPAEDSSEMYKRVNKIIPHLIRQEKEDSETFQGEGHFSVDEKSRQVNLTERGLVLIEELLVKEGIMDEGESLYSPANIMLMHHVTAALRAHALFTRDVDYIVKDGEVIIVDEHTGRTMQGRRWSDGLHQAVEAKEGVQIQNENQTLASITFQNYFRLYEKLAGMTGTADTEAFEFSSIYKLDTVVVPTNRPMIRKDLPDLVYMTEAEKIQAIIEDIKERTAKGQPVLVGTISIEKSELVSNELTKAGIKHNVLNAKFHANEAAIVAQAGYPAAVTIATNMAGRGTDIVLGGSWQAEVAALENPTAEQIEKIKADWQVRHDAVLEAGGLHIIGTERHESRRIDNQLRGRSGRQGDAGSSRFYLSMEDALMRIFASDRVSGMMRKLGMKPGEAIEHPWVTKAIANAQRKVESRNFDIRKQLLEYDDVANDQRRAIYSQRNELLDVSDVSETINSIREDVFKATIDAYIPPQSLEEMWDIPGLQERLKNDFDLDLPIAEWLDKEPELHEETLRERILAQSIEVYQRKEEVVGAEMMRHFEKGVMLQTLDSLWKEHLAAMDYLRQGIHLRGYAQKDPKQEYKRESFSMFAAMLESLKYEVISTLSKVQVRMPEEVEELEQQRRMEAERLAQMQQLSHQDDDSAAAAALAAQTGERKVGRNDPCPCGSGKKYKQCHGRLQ

For `Cc1ccc(CNC(=O)CN2CCCC(Cn3cncn3)C2)s1` (stereo not given), the Percent Effect in assay [1] was 0.165%; in assay [2], 21.3%; in assay [3], -6.68%; in the assay with Trypanosoma cruzi, 3.61%; in assay [4] it was 3.99%; in assay [5], 22.3%. Besides, the Percent Effect is -8.31% in the assay filed under Homo sapiens, 4.74% in assay [6], 12.8% in assay [7] and -11.2% in assay [8].
Consider `Cc1ccc2oc(C(=O)N3CCCC(c4noc(C)n4)C3)cc2n1` (stereo not given), for which the Percent Effect was -2% in assay [1]; 5.13% in assay [2]; 1.38% in assay [3]; -3.66% in the assay with Trypanosoma cruzi; 4.51% in [4]; 3.84% in assay [5]. For the same molecule, the Percent Effect was 11% in the assay filed under Homo sapiens, 4.31% in [6], 8.43% in assay [7] and -2.57% in assay [8].
Regarding `Cc1nc(C2CCN(C(=O)CO)CC2)cc(N2CCOCC2)n1`, the Percent Effect in assay [1] was -2.95%; in assay [2], 8.11%; in [3] it was 8.92%; in the assay with Trypanosoma cruzi, 8.05%; in assay [4], 22%; in assay [5], 8.22%. Also, the Percent Effect in the assay listed under Homo sapiens was -12.6%; in assay [6] it was 6.92%; in [7], 17.1%; in assay [8], 0.691%.
For the molecule `Cc1ccccc1N1CCN(C(=O)c2ccc[nH]2)C(C)C1` (stereo not given), the Percent Effect in [1] was -7.84%; in assay [2], 2.7%; in assay [3], 33.4%; with Trypanosoma cruzi, 5.92%; in assay [4], -2.45%; in [5], 9.25%. Moreover, the Percent Effect in the assay filed under Homo sapiens was 27.5%; in assay [6], 1.6%; in assay [7], 9.76%; in assay [8], -1.74%.
In the case of `O=C(Nc1nnc(C2CC2)s1)NC1CCN(Cc2ccccc2)C1` (stereo not given), the Percent Effect is -5.17% in assay [1]; 12.8% in [2]; -8.9% in assay [3]; -2.35% with Trypanosoma cruzi; 0.82% in assay [4]; 4.01% in [5]. For the same molecule, the Percent Effect in the assay filed under Homo sapiens is 43.6%; in [6] it was 0.478%; in assay [7] it was 10.8%; in assay [8] it was -0.956%.
For the molecule `Clc1ccc(OCCCN2CCN(c3cnccn3)CC2)cc1`, the Percent Effect in [1] was -2.88%; in assay [2], -7.79%; in assay [3] it was 9.41%; with Trypanosoma cruzi it was -0.933%; in [4], -2.66%; in [5], -2.63%. The Percent Effect in the assay filed under Homo sapiens is 3.86%; in assay [6], 11.8%; in assay [7], 23.5%; in assay [8] it was -3.92%.
For `CN1CC(c2ccccc2)CC12CCN(C(=O)c1c(Cl)cnn1C)CC2` (stereo not given), the Percent Effect is -3.22% in assay [1]; 5.41% in assay [2]; 9.49% in assay [3]; 8.05% in the assay with Trypanosoma cruzi; 10.8% in [4]; 10.3% in [5]. Besides, the Percent Effect was -5.06% in the assay filed under Homo sapiens, 5.85% in [6], 14.6% in assay [7] and -3.11% in [8].
With `CC(C)(C)c1n[nH]c(C2CN(C(=O)CCc3cscn3)CCO2)n1` (stereo not given), the Percent Effect in assay [1] is -2.17%; in [2] it was 7.69%; in assay [3], 15.8%; with Trypanosoma cruzi, 4.41%; in assay [4], 5.33%; in assay [5] it was 0.597%. Also, the Percent Effect in the assay listed under Homo sapiens is 6.37%; in assay [6], 3.35%; in [7], 13.2%; in assay [8], -1.16%.
In the case of `Cn1cccc1C(=O)N1CCCC2(CCCN2Cc2cccnc2)C1` (stereo not given), the Percent Effect in [1] was -10.1%; in assay [2], -1.3%; in assay [3] it was -0.843%; with Trypanosoma cruzi, -1.85%; in [4], -6.88%; in assay [5], 7.33%. In addition, the Percent Effect was 9.38% in the assay filed under Homo sapiens, -2.63% in assay [6], 2.56% in [7] and -0.361% in assay [8].
On to `CCc1ccsc1C(=O)N1CCN(CC(O)CC)CC1` (stereo not given), for which the Percent Effect in assay [1] is -2.73%; in assay [2], 7.79%; in [3], 4.04%; in the assay on Trypanosoma cruzi, 4.66%; in [4], -3.48%; in assay [5], 0.877%. The Percent Effect in the assay filed under Homo sapiens was -8.47%; in assay [6] it was 2.94%; in [7], 21.2%; in assay [8], -7.9%.
As to `Cc1nn(C)cc1-c1cc(C(F)(F)F)c2c(C)nn(CC(=O)O)c2n1`, the Percent Effect in [1] is 0.552%; in assay [2] it was 14.7%; in assay [3], -7.53%; in the assay with Trypanosoma cruzi it was -2.56%; in assay [4], -0.885%; in assay [5], 7.72%. Besides, the Percent Effect in the assay filed under Homo sapiens is 24.1%; in [6] it was -1.06%; in assay [7], 0%; in assay [8], -17.3%.
As to `Cc1nc(C2CCCN(C(=O)CO)C2)cc(N2CCOCC2)n1` (stereo not given), the Percent Effect is -7.77% in [1]; 0% in [2]; 22.8% in assay [3]; 9.02% in the assay on Trypanosoma cruzi; -2.45% in assay [4]; 13.7% in assay [5]. Also, the Percent Effect in the assay listed under Homo sapiens was 6.91%; in [6], 3.72%; in assay [7] it was 14.6%; in assay [8] it was -5.28%.

Source of the values: ChEMBL document CHEMBL3988442, “University of Dundee, Small-Polar-MMV Screening Library” (2021).
